Values without a mark were called inactive. Results filed as inconclusive are left out. The source made the active and inactive calls. Unless noted, the call rests on the fitted dose curve; in most records, active means well fitted curve in the direction sought with a large enough effect; inconclusive means small, poorly fitted or top-dose-only effect, or another doubt; inactive means no such curve, though single readings can be large; an effect the other way counts as inactive or inconclusive.

Experiment [1] deals with Lysosomal acid glucosylceramidase (Homo sapiens) (UniProt P04062). In words: Glucocerebrosidase-p2 (AID 348; in the data active means potency below about 10 µM; further: potency means the concentration at half of the fitted maximal effect). To be noted: purified GBA, blue fluorogenic substrate, 40 min. The gist of the method:
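Compounds titrated from 0.6 nM upwards against 0.2 nM enzyme in pH 5.9 citric acid/KH2PO4, taurocholate, tween-20; blue fluorogenic substrate 80 uM, 40 min room temperature, stopped and read Ex 365/Em 440 for AC50.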

Experiment [2] is described as follows: AP1 Signaling Pathway (AID 357; active means well fitted curve in either direction with a large enough effect, not every such curve was filed as active;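 further: ME-180 reporter cells stimulated with EGF at its EC50 level; on the % scale 0 is the no-effect control and ±100 the full control effect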). To be noted: ME-180 AP-1-bla reporter, EGF-induced, beta-lactamase ratio, 5 h; at 7.69 µM (top of the series) unless noted. An outline of the steps:
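A ratiometric CCF4 readout (405 nm excitation; 460 and 530 nm emission) quantified AP-1-driven beta-lactamase in ME-180 cells after 5 h with compound and EC50 EGF; AC50 values were derived for activators and inhibitors.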

Experiment [3] has as its target Cytochrome P450 1A2 (Homo sapiens) (UniProt P05177). As to the kind of experiment: p450-cyp1a2 (AID 410; calls by dose curve; further: potency means the concentration at half of the fitted maximal effect). To be noted: recombinant CYP1A2, luciferin-ME demethylation, luminescence; series mostly up to 57 µM. An outline of the steps:
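Inhibition was calculated relative to 57 uM furafylline (full inhibition). The reaction used human CYP1A2 at 20nM with Luciferin-ME at its Km, 100uM, driven by an NADPH-regenerating system for 60 min at room temperature.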

Experiment [4] is described as follows: NFAT Signaling Pathway (AID 444; active means well fitted curve in either direction with a large enough effect, not every such curve was filed as active;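 further: carbachol stimulus at about its EC50 of 1 µM final; on the % scale 0 is the no-effect control and ±100 the full control effect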). Particulars: Jurkat NFAT-bla M1, carbachol, beta-lactamase ratio, 5 h; at 7.69 µM (top of the series) unless noted. An outline of the steps:
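Jurkat cells carrying an NFAT-driven β-lactamase reporter and co-transfected muscarinic M1 receptor were treated with compound plus carbachol (1 uM final, an EC50 level) for 5 h at 37 °C. CCF4 loading followed for 1 h at RT; 460/530 nm ratio gave %activity.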

Experiment [5] can be described thus: Stat Signaling Pathway (AID 446; active means well fitted curve in either direction with a large enough effect, not every such curve was filed as active;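 further: ME-180 cervical cancer cells given 40 pM IL-6 alongside compound; SIE-controlled beta-lactamase reporter measured as 460/530 nm FRET emission ratio; on the % scale 0 is the no-effect control and ±100 the full control effect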). To be noted: ME-180 SIE beta-lactamase reporter, IL-6 stimulated, 5 h; at 7.69 µM (top of the series) unless noted. An outline of the steps: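 ME-180 cells carrying a SIE-driven beta-lactamase reporter are stimulated with 40 pM IL-6 for 5 h at 37C in the presence of compound. The 460/530 nm FRET substrate ratio is read after 2.5 h at RT. Data are normalised to 300 pM IL-6 and to 125 nM JAK inhibitor controls.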

Experiment [6] deals with Glucocorticoid receptor (Homo sapiens) (UniProt P04150). In words: GR-GFP Redistribution (AID 450;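 active means compounds whose dose series gives a full or clear partial fitted curve of increased nuclear translocation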; further: potency means the concentration at half of the fitted maximal effect). Particulars: U2OS GR-GFP nuclear translocation, laser cytometry, 2 h.
Experiment [7] has the same target. As to the kind of experiment: GR-EFC Redistribution (AID 451; calls by dose curve; further: potency means the concentration at half of the fitted maximal effect). To be noted: CHO-K1 GR-EFC translocation, beta-gal luminescence, 2 h. An outline of the steps:
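CHO-K1 cells stably expressing nuclear-localized β-gal enzyme acceptor and GR fused C-terminally to the enzyme donor fragment; ligand-driven nuclear translocation restores β-gal by complementation. Compounds titrated up to 46 uM final, 2 h at 37 °C; luminescence read.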

In experiment [8] the target is Mitogen-activated protein kinase 10 (Mus musculus) (UniProt Q61831). In words: JNK3 AlphaScreen Assay (AID 530; active means well fitted curve in either direction with a large enough effect, not every such curve was filed as active;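 further: kinase came from lysate of stimulated human HepG2 cells; on the % scale 0 is the no-effect control and ±100 the full control effect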). Particulars: JNK3 lysate, c-Jun phosphorylation; series mostly up to 57.1 µM. An outline of the steps: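 JNK3 came from HepG2 lysates pre-activated with IL-1beta and TNF-alpha and phosphorylated biotinylated GST-cJun (1-79) at 10 uM ATP, pH 7.6, room temperature. Compounds were titrated. AlphaScreen signal used anti-phospho-cJun (Ser73) antibody.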
A general note: Bead proximity is the source of the signal in Alpha formats.

The target of experiment [9] is Cytochrome P450 2C19 (Homo sapiens) (UniProt P33261). As to the kind of experiment: qHTS Assay for Inhibitors and Substrates of Cytochrome P450 2C19 (AID 899). Further: potency means the concentration at half of the fitted maximal effect; nearly all actives have a fitted effect of over 60% in size. To be noted: recombinant CYP2C19, luciferin-H EGE luminescence; series mostly up to 57.1 µM. An outline of the steps:
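NADPH-dependent conversion of Luciferin-H EGE (10uM, at KM) by 5nM enzyme in 50mM KPO4, 60 min at 37C following 10 min compound preincubation. Stopped with luciferin detection buffer; luminescence read after 20 min.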

For experiment [10], the target named is Dual specificity protein kinase CLK4 (Homo sapiens) (UniProt Q9HAZ1). In words: qHTS Assay for Inhibitors of CDC-like Kinase 4 (Kinase-Glo Assay) (AID 1770). Further: nearly all actives have a fitted effect of over 65% in size. Further: potency means the concentration at half of the fitted maximal effect. Particulars: recombinant Clk4, Kinase-Glo ATP depletion luminescence; series mostly up to 66.7 µM. The gist of the method: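 25 nM Clk4 with 100 uM RS repeat peptide and 1 uM ATP (final) in Tris pH7.5, 10 mM MgCl2, 4.5 h at room temperature. Remaining ATP measured by Kinase-Glo luciferase luminescence.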
In general terms: In qHTS, concentration-response curves come from the screen itself.

The target is the same in experiment [11]. In words: qHTS Assay for Inhibitors of CDC-like Kinase 4 (ADP-Glo Assay) (AID 1771). Further: nearly all actives have a fitted effect of over 70% in size. Further: potency means the concentration at half of the fitted maximal effect. To be noted: recombinant CLK4, ADP-Glo luminescence; series mostly up to 80 µM. The gist of the method:
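Kinase reaction: Clk4 at 25 nM, RS repeat peptide substrate at 100 uM, ATP at 1 uM, 1 hr, room temperature. Product ADP detected as luciferase signal via ADP-Glo.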

Experiment [12] shares this target. As to the kind of experiment: qHTS Assay for Inhibitors of CDC-like Kinase 4 (ADP-FP Assay) (AID 1795). Further: nearly all actives have a fitted effect of over 60% in size. Further: potency means the concentration at half of the fitted maximal effect. To be noted: Transcreener ADP fluorescence polarization; series mostly up to 50 µM. The gist of the method:
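Recombinant Clk4 (6.25 nM) phosphorylated 100 uM RS repeat peptide with 1 uM ATP in 25 mM Tris pH 7.5, 10 mM MgCl2, 0.5 mM EGTA, 2.5 mM DTT, 0.01% Triton X-100 for 1 h. ADP was detected by Transcreener ADP2 competitive fluorescence polarization after 30 min at room temperature.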

Experiment [13] has as its target Ubiquitin carboxyl-terminal hydrolase 1 (Homo sapiens) (UniProt O94782). In words: Inhibitors of USP1/UAF1: Pilot qHTS (AID 504865).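 Further: rhodamine fluorescence freed from ubiquitin-rhodamine substrate followed over time; top concentration of the series differs between compounds; on the % scale 0 is the no-effect control and ±100 the full control effect; nearly all actives have a fitted effect of over 35% in size.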 To be noted: purified USP1/UAF1, Ub-rhodamine cleavage fluorescence; series mostly up to 54.9 µM. The gist of the method: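 USP1/UAF1 complex at 1 nM preincubated 15 min at room temperature with compound, then Ub-Rho substrate added at 150 nM final. Fluorescence (480/540 nm) read kinetically in 50 mM HEPES pH 7.8, 0.5 mM EDTA, 1 mM TCEP, 0.1 mg/ml BSA, 0.01% Tween-20.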

Experiment [14] is described as follows: Primary qHTS for small molecule stabilizers of the endoplasmic reticulum resident proteome: Secreted ER Calcium Modulated Protein (SERCaMP) assay (AID 1508630). Further: on the % scale 0 is the no-effect control and ±100 the full control effect. To be noted: SH-SY5Y GLuc-SERCaMP (Gaussia luciferase released on ER calcium loss) secretion, thapsigargin, luminescence; series mostly up to 38.4 µM. The gist of the method: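 GLuc-SERCaMP-expressing SH-SY5Y cells, pretreated 16 h with compound, are challenged with thapsigargin to empty ER calcium stores; after 4 h, coelenterazine is added directly to the medium and luminescence is imaged.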

In experiment [15] the target is Cytochrome P450 3A4 (Homo sapiens) (UniProt P08684). As to the kind of experiment: qHTS Assay for Inhibitors and Substrates of Cytochrome P450 3A4 (AID 884). Further: potency means the concentration at half of the fitted maximal effect; nearly all actives have a fitted effect of over 50% in size. Particulars: recombinant CYP3A4, Luciferin-PPXE luminescence; series mostly up to 57.1 µM. The gist of the method: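 20 nM human CYP3A4 with 25 uM Luciferin-PPXE (at KM) in 200 mM KPO4, preincubated 10 min with compound; NADPH regeneration started a 60 min RT reaction. Luciferin detected by luminescence, normalized to 57 uM ketoconazole as full inhibition.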

Experiment [16] has the same target. In words: qHTS Assay for Activators of Cytochrome P450 3A4 (AID 885). Further: nearly all actives have a fitted effect of over 65% in size. To be noted: recombinant CYP3A4, Luciferin-PPXE luminescence, 60 min; series mostly up to 57.1 µM. The gist of the method: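 Human CYP3A4 (20 nM) with Luciferin-PPXE at 25 uM (its KM) in 200 mM KPO4; 10 min compound preincubation, then NADPH regeneration and 60 min reaction at RT. Luciferin read by luminescence; normalized to 57 uM ketoconazole full inhibition.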

The target of experiment [17] is 3',5'-cyclic-AMP phosphodiesterase 4B (Homo sapiens) (UniProt Q07343). As to the kind of experiment: qHTS Assay for Inhibitors of PDE-IV (AID 607; active means well fitted activation curve with a large enough effect in the main read-out, with a control signal flat, not every such curve was filed as active; further: % of control where 0% means no effect). To be noted: HEK293 ACTOne CNG channel cells, membrane potential fluorescence; series mostly up to 22.9 µM. The gist of the method: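 HEK293 ACTOne cells with CNG channel (1000/well), endogenous PDE4; membrane potential dye, compounds up to 22.9 uM final. Fluorescence Ex 535/Em 590; RO 20-1724 (100 uM final) as reference.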
Sequence of 3',5'-cyclic-AMP phosphodiesterase 4B (Homo sapiens) (Q07343 whole entry, looked up): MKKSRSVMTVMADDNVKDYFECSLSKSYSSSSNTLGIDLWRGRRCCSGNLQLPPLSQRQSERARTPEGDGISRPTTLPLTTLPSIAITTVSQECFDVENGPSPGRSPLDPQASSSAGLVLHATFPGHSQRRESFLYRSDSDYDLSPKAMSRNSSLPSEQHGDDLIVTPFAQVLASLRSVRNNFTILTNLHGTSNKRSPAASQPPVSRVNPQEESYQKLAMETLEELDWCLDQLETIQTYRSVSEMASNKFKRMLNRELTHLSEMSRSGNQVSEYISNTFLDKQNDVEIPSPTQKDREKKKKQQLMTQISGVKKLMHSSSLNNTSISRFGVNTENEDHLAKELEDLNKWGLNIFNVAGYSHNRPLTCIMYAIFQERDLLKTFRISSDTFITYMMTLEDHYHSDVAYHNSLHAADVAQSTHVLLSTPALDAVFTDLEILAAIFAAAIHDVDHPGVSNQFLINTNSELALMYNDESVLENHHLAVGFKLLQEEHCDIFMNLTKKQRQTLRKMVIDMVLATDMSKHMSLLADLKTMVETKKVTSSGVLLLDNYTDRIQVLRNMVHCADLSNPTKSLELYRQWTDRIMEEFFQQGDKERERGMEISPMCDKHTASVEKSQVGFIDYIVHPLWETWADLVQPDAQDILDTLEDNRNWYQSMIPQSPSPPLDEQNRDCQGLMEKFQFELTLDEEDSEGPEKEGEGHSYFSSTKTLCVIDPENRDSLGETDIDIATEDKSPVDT

Sequence of Ubiquitin carboxyl-terminal hydrolase 1 (Homo sapiens) (O94782 whole entry, looked up): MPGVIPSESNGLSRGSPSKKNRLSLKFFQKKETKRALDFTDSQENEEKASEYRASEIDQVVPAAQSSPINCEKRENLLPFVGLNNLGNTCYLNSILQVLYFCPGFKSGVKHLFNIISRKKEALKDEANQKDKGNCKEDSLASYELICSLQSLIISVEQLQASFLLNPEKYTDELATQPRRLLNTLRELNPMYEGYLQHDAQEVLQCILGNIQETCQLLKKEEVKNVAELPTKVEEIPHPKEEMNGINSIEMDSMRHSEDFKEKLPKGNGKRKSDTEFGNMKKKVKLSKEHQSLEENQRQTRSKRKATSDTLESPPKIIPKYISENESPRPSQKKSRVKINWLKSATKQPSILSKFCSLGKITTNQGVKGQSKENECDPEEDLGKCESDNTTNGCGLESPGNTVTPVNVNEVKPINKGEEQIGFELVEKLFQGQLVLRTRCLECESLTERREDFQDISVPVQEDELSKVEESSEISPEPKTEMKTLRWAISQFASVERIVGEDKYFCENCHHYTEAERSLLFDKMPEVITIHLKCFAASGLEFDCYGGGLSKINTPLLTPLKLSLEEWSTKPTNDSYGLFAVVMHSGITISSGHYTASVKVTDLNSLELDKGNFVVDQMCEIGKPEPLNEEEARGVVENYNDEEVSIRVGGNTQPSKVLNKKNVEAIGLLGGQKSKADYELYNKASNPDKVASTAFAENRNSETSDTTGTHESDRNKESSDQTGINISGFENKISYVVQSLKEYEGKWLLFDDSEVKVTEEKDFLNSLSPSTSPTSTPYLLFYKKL
Sequence of Glucocorticoid receptor (Homo sapiens) (P04150 whole entry, looked up): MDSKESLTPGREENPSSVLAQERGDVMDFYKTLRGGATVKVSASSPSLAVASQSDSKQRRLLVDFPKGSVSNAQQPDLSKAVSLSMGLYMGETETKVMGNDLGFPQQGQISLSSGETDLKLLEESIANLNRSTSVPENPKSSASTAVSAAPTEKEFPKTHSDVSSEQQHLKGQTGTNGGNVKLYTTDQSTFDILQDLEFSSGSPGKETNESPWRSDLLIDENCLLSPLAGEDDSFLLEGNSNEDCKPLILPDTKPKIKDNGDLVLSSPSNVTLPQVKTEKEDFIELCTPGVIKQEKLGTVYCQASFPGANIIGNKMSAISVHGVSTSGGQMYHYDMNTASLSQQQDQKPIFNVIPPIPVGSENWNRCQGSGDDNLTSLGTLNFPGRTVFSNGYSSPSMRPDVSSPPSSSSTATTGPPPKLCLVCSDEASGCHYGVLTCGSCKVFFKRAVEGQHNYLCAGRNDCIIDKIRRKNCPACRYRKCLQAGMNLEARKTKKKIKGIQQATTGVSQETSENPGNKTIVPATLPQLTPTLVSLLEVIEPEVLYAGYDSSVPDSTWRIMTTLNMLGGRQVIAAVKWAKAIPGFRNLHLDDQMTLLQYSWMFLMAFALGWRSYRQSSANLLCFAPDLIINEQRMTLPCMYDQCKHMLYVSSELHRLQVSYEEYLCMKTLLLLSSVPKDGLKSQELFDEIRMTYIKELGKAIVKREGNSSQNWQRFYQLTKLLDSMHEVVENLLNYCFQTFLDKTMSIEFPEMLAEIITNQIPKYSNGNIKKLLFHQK
Sequence of Cytochrome P450 3A4 (Homo sapiens) (P08684 whole entry, looked up): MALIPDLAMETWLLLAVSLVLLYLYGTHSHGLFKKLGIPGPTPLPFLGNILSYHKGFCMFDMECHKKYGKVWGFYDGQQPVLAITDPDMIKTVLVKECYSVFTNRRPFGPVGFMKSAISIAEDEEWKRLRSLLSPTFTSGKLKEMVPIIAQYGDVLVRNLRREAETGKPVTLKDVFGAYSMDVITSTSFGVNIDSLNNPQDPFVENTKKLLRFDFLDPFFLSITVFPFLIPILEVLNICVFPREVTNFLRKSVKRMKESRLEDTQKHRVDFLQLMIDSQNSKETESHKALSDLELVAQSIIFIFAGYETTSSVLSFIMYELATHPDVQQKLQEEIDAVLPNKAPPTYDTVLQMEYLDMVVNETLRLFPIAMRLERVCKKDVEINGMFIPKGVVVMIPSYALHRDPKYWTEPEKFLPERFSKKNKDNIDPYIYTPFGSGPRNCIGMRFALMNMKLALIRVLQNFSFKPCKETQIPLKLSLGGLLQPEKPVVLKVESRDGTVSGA
Sequence of Dual specificity protein kinase CLK4 (Homo sapiens) (Q9HAZ1 whole entry, looked up): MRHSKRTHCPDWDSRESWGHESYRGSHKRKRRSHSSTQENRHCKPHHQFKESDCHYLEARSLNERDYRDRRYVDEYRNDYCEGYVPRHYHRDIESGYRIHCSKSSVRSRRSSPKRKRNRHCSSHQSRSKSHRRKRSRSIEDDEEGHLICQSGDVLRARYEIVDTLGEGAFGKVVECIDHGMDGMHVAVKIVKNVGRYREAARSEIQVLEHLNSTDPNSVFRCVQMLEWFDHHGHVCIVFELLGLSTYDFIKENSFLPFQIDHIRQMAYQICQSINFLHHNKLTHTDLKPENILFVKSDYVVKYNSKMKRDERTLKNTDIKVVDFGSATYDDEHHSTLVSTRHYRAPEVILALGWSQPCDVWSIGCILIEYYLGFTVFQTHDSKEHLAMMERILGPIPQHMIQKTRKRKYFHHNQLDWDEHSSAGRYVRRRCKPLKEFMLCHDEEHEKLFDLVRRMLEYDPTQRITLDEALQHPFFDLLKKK
Sequence of Lysosomal acid glucosylceramidase (Homo sapiens) (P04062 whole entry, looked up): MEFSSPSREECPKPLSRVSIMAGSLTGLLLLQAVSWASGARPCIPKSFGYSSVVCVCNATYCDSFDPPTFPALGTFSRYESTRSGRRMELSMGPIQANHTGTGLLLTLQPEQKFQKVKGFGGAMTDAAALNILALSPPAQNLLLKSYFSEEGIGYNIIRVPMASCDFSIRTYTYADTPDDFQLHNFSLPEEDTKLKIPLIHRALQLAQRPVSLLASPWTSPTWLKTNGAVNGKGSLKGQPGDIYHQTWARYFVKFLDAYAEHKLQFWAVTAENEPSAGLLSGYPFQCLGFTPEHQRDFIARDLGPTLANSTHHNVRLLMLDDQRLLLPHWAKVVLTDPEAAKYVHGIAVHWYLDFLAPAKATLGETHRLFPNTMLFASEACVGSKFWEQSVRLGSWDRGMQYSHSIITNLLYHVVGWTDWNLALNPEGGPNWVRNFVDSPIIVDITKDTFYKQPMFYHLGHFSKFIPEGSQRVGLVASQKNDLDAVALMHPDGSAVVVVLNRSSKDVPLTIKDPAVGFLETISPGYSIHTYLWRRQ
Sequence of Cytochrome P450 1A2 (Homo sapiens) (P05177 whole entry, looked up): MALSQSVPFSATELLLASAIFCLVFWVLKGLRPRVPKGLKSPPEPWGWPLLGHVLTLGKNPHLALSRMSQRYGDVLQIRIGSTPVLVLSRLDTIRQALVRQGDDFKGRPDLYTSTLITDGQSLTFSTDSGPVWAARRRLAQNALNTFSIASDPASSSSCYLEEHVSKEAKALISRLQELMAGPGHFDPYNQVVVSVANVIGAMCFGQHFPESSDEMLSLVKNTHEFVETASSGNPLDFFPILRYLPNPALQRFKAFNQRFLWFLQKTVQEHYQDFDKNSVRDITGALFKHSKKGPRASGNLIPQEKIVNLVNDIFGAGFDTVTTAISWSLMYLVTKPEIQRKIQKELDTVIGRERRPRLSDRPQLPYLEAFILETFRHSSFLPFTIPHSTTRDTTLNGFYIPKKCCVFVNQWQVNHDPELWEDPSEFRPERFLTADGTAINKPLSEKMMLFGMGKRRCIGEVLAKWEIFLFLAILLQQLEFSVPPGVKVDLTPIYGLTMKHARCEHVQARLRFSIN
Sequence of Cytochrome P450 2C19 (Homo sapiens) (P33261 whole entry, looked up): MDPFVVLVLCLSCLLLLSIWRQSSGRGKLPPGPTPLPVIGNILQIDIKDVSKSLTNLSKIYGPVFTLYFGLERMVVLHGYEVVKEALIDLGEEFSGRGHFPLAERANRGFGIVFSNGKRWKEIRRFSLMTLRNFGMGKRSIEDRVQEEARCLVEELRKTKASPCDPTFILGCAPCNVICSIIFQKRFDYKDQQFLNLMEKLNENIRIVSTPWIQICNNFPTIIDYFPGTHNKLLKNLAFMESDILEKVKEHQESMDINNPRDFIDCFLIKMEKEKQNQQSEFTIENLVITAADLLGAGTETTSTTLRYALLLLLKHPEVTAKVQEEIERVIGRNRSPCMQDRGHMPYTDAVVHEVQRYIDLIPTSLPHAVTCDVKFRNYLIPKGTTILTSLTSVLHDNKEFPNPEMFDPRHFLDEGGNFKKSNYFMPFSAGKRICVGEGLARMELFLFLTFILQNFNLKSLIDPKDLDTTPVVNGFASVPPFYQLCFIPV

For `Cc1noc(C)c1-c1nc(Nc2ccc(F)cc2)c2ccccc2n1`, the Potency in experiment [1] was over 11.4 µM; in experiment [3] it was 0.251 µM (active); in experiment [6], over 46 µM; in experiment [7], over 46 µM; in experiment [9], 3.16 µM (active). Moreover, the activity change, negative = inhibition in experiment [2] is -5.88%; in [4], 11.3%. The activity, negative = inhibition in [5] is 4.28%. Also, the Potency entry in experiment [8], in [10], in [11], in [12] and in [13] was “inactive” in each case. In addition, the result in [14] was inactive.
In the case of `COc1ccccc1CCn1c(=O)c(CCc2ccccc2)nc2cncnc21`, the Potency in experiment [1] was over 11.4 µM; in experiment [3], 7.94 µM (active); in [6], over 9.22 µM; in [7], over 46 µM; in [15], 3.16 µM (active); in experiment [9], 3.16 µM (active). Further, the activity change, negative = inhibition was -16% in [2] and -21.1% in [4]. For the same molecule, the activity, negative = inhibition in experiment [5] is -8.11%. Further, the Potency entry in experiment [8], in experiment [16], in [10], in experiment [11], in experiment [12] and in experiment [13] was “inactive” throughout. The outcome in experiment [14] was inactive.
Consider `Cc1ccccc1-c1nc(NC2CC2)c2ccccc2n1`, for which the Potency in experiment [1] is 1.17 µM (active); in experiment [3], 0.501 µM (active); in experiment [6], over 46 µM; in experiment [7] it was over 46 µM; in experiment [15], 3.98 µM (active); in [10], 12.6 µM (active). Also, the Potency is 11.2 µM (active) in [11] and 10 µM (active) in experiment [12]. Besides, the results for the activity change, negative = inhibition in experiment [2] and in experiment [4] were 17.6% and -19.1%, respectively. Further, the activity, negative = inhibition in [5] was -0.286%. Further, the Potency result in experiment [8], in experiment [16] and in experiment [13] was “inactive” in each case. Further, the result in experiment [14] was inactive.
In the case of `COc1ccccc1CNc1ccnc(-c2ccc(C(=O)N(C)C)cc2)n1`, the Potency in experiment [1] was over 11.4 µM; in experiment [3], 12.6 µM (active); in experiment [6], over 46 µM; in experiment [7], over 46 µM. For the same molecule, the activity change, negative = inhibition in [2] is -10.9%; in [4] it was 4.15%. Besides, in experiment [5], the activity, negative = inhibition is -1.46%. The Potency entry in experiment [8], in experiment [17], in [16], in experiment [10], in [11] and in experiment [12] was “inactive” in each case. In addition, the Potency result in experiment [13] is “inactive”. Besides, in experiment [14], the result was inactive.
With `CS(=O)(=O)Nc1cccc(-c2nccc(Nc3ccc(F)cc3)n2)c1`, the Potency is over 11.4 µM in experiment [1]; 0.126 µM (active) in [3]; over 46 µM in experiment [6]; over 46 µM in [7]; 15.8 µM (active) in experiment [10]; 10 µM (active) in experiment [11]. Besides, in [12], the Potency is 11.2 µM (active). Moreover, the activity change, negative = inhibition in [2] was -12.6%; in [4] it was 2.44%. The activity, negative = inhibition in [5] was -20.3%. Moreover, the Potency entry in experiment [8], in experiment [17] and in [16] was “inactive” each time. Besides, the result in [14] was inactive.
